This is an account of results in PubChem BioAssay (NCATS).

Assay [1] is described as follows: Primary qHTS for small molecule stabilizers of the endoplasmic reticulum resident proteome: Secreted ER Calcium Modulated Protein (SERCaMP) assay (AID 1508630). Also: % is scaled to controls: 0 for no effect and ±100 for the full control effect. An outline of the steps: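 GLuc-SERCaMP-expressing SH-SY5Y cells, pretreated 16 h with compound, are challenged with thapsigargin to empty ER calcium stores; after 4 h, coelenterazine is added directly to the medium and luminescence is imaged.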

Assay [2] has as its target Lysosomal acid glucosylceramidase (Homo sapiens) (UniProt P04062). Briefly: Glucocerebrosidase-p2 (AID 348; in the data active = potency below about 10 µM; also: potency is read from the fitted curve at half-maximal effect). Particulars: purified GBA, blue fluorogenic substrate, 40 min. In short, it runs like this: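 Compounds titrated from 0.6 nM upwards against 0.2 nM enzyme in pH 5.9 citric acid/KH2PO4, taurocholate, tween-20; blue fluorogenic substrate 80 uM, 40 min room temperature, stopped and read Ex 365/Em 440 for AC50.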

Assay [3] in a line: NFAT Signaling Pathway (AID 444; active = well fitted curve in either direction with a large enough effect, not every such curve was filed as active;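 also: carbachol stimulus at about its EC50 of 1 µM final; % is scaled to controls: 0 for no effect and ±100 for the full control effect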). Particulars: Jurkat NFAT-bla M1, carbachol, beta-lactamase ratio, 5 h; at 7.69 µM (top of the series) unless noted. In short, it runs like this:
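Read-out: CCF4 FRET ratio (460 nm/530 nm) after 1 h RT dye loading, used for %activity and AC50 from titration series. Cells: Jurkat NFAT-β-lactamase/M1 line, treated with compound plus 1 uM carbachol for 5 h, 37 °C.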

Assay [4] has as its target Glucocorticoid receptor (Homo sapiens) (UniProt P04150). Briefly: GR-GFP Redistribution (AID 450;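 active = compounds whose dose series gives a full or clear partial fitted curve of increased nuclear translocation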; also: potency is read from the fitted curve at half-maximal effect). As to conditions: U2OS GR-GFP nuclear translocation, laser cytometry, 2 h.
Assay [5] has the same target. Briefly: GR-EFC Redistribution (AID 451; calls by dose curve; also: potency is read from the fitted curve at half-maximal effect). As to conditions: CHO-K1 GR-EFC translocation, beta-gal luminescence, 2 h. An outline of the steps:
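Translocation of GR-ED fusion to nuclear EA restores b-gal, read by luminescence after 1 h room-temperature detection. Engineered CHO-K1 biosensor cells, 1,000/well, exposed 2 h at 37 C to titrations up to 46 uM final.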

The target of assay [6] is Mitogen-activated protein kinase 10 (Mus musculus) (UniProt Q61831). Briefly: JNK3 AlphaScreen Assay (AID 530; active = well fitted curve in either direction with a large enough effect, not every such curve was filed as active;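 also: kinase came from lysate of stimulated human HepG2 cells; signal reports phosphorylation of biotinylated GST-cJun 1-79 at Ser73 with 10 µM ATP; % is scaled to controls: 0 for no effect and ±100 for the full control effect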). An outline of the steps:
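Room-temperature AlphaScreen kinase assay; pre-activated HepG2 lysate as JNK3 source, biotin-GST-cJun(1-79) substrate, 10 uM ATP, compound 15 min preincubation.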
A general note: Alpha assays give light when donor and acceptor beads are brought close together.

Assay [7] addresses 3',5'-cyclic-AMP phosphodiesterase 4B (Homo sapiens) (UniProt Q07343). Briefly: qHTS Assay for Inhibitors of PDE-IV (AID 607; active = well fitted activation curve with a large enough effect in the main read-out, with a control signal flat, not every such curve was filed as active; also: % of control where 0% means no effect). An outline of the steps:
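The readout is membrane depolarisation from a cAMP-sensing CNG channel, detected with a potential dye at ex 535/em 590. Cells were HEK293-derived (endogenous PDE-IV) at 1000 cells/well, titrated up to 22.9 uM final.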
On the technique in general: Quantitative high-throughput screening tests each substance at several concentrations.

Assay [8] deals with Cytochrome P450 2C9 (Homo sapiens) (UniProt P11712). Briefly: qHTS Assay for Inhibitors and Substrates of Cytochrome P450 2C9 (AID 883). Also: potency is read from the fitted curve at half-maximal effect; nearly all actives have a fitted effect of over 60% in size. In short, it runs like this:
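Inhibition of CYP2C9 is scored as loss of luminescence, with 57uM sulphaphenazole defining 100% inhibition. Substrate Luciferin-H is used at 100uM, equal to its KM; enzyme at 10nM in 25mM KPO4, 60 min at 37C with NADPH regeneration.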

In assay [9] the target is Cytochrome P450 3A4 (Homo sapiens) (UniProt P08684). Briefly: qHTS Assay for Inhibitors and Substrates of Cytochrome P450 3A4 (AID 884). Also: potency is read from the fitted curve at half-maximal effect; nearly all actives have a fitted effect of over 50% in size. An outline of the steps:
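20 nM human CYP3A4 with 25 uM Luciferin-PPXE (at KM) in 200 mM KPO4, preincubated 10 min with compound; NADPH regeneration started a 60 min RT reaction. Luciferin detected by luminescence, normalized to 57 uM ketoconazole as full inhibition.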

Assay [10] has the same target. Briefly: qHTS Assay for Activators of Cytochrome P450 3A4 (AID 885). Also: nearly all actives have a fitted effect of over 65% in size. In short, it runs like this:
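Steps: enzyme/substrate mix dispensed; compound added, 10 min RT; NADPH regeneration solution added, 60 min RT; luciferin detection buffer stops reaction; 20 min later luminescence measured.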

The target of assay [11] is Cytochrome P450 2C19 (Homo sapiens) (UniProt P33261). Briefly: qHTS Assay for Inhibitors and Substrates of Cytochrome P450 2C19 (AID 899). Also: potency is read from the fitted curve at half-maximal effect; nearly all actives have a fitted effect of over 60% in size. An outline of the steps:
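5nM enzyme + 10uM Luciferin-H EGE (=KM), 50mM KPO4; cpd pin-transferred, 10 min 37C; NADPH regen, 60 min 37C; stopped w/ luciferin detection reagent, 20 min; luminescence. Normalized to 57uM ketoconazole (AC100).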

The nature of assay [12]: Cell Viability qHTS for small molecule stabilizers of the endoplasmic reticulum resident proteome (AID 1508629).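 Also: human SH-SY5Y neuroblastoma cells carrying the GLuc-SERCaMP reporter; compound exposure about 46 h in total before the viability read; % is scaled to controls: 0 for no effect and ±100 for the full control effect.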 Particulars: cell viability counter-screen, 100 nM thapsigargin for final 4 h.
A short description of assay [13]: AP1 Signaling Pathway (AID 357; active = well fitted curve in either direction with a large enough effect, not every such curve was filed as active). Particulars: ME-180 AP-1-bla reporter, EGF-induced, beta-lactamase ratio, 5 h; at 7.69 µM (top of the series) unless noted. An outline of the steps:
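Titration-series screen for positive or negative modulators of EC50 EGF-induced signaling in ME-180 cells carrying an AP-1-driven beta-lactamase reporter. After 5 hours at 37 degrees Celsius, CCF4 460nm/530nm emission ratio gave %Activity; AC50 values derived.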

Assay [14] addresses Cytochrome P450 1A2 (Homo sapiens) (UniProt P05177). Briefly: p450-cyp1a2 (AID 410; calls by dose curve; also: potency is read from the fitted curve at half-maximal effect). In short, it runs like this:
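Inhibition was calculated relative to 57 uM furafylline (full inhibition). The reaction used human CYP1A2 at 20nM with Luciferin-ME at its Km, 100uM, driven by an NADPH-regenerating system for 60 min at room temperature.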

The nature of assay [15]: Stat Signaling Pathway (AID 446; active = well fitted curve in either direction with a large enough effect, not every such curve was filed as active). Particulars: ME-180 SIE beta-lactamase reporter, IL-6 stimulated, 5 h; at 7.69 µM (top of the series) unless noted. An outline of the steps:
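Screening format detects activators and inhibitors alike: ME-180 SIE-bla cells stimulated at 40 pM IL-6 for 5 hrs with compound, then dual-emission beta-lactamase read at 405 nm excitation.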

Assay [16] can be described thus: Confirmation and Secondary Assay for Modulators of Hemoglobin Beta Chain Splicing at IVS2 654 locus (AID 910).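 Also: HeLa cells stably carrying EGFP split by mutant beta-globin IVS2-654 intron; per-well total GFP intensity by laser scanning cytometry after 2-day treatment; % of control where 0% means no effect.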 An outline of the steps:
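Readout: per-well total peak green fluorescence (488 nm ex, 500–520 nm em) from objects 5–250 µm, reflecting correct splicing of an EGFP-654 reporter. Compounds were applied for 2 days at 37 °C to overnight-plated HeLa EGFP-654 cells; controls were DMSO and 500 nM IVS2-654 PNA.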

The nature of assay [17]: Confirmation and Secondary Assay for Modulators of Hemoglobin Beta Chain Splicing at IVS2 705 locus (AID 930).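 Also: HeLa cells stably expressing the EGFP-705 splicing reporter; GFP fluorescence per well restored by corrected splicing of the IVS2-705 intron in EGFP; % of control where 0% means no effect.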 In short, it runs like this:
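Per-well GFP, captured at 1 x 8 µm resolution with 488 nm excitation, served as the read-out for HeLa EGFP-705 cells incubated 2 days with test compound versus DMSO.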

Assay [18] in a line: qHTS Assay for Lipid Storage Modulators (AID 1519; calls by dose curve). As to conditions: Drosophila S3 cells, BODIPY lipid droplet/cell ratio, laser cytometry, cells loaded with oleic acid. An outline of the steps: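 Cells seeded at 5,000 per well were treated with compounds over a concentration series and loaded with oleic acid (400 uM, as added). Lipid droplet fluorescence (488 nm excitation, 500-530 nm channel) was read by laser-scanning cytometry and normalized to 20 uM Triacsin C.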

Assay [19] deals with Ubiquitin carboxyl-terminal hydrolase 1 (Homo sapiens) (UniProt O94782). Briefly: Inhibitors of USP1/UAF1: Pilot qHTS (AID 504865).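 Also: rhodamine fluorescence freed from ubiquitin-rhodamine substrate followed over time; top concentration of the series differs between compounds; % is scaled to controls: 0 for no effect and ±100 for the full control effect; nearly all actives have a fitted effect of over 35% in size.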 In short, it runs like this: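 USP1/UAF1 complex (1nM) preincubated with compound 15 min at room temperature, then Ub-Rho substrate (150nM final) added. Fluorescence read kinetically at 480/540 nm, 6 reads every 60 seconds. Buffer: 50mM HEPES pH 7.8, 0.5mM EDTA, 0.1 mg/ml BSA, 1mM TCEP, 0.01% Tween-20.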

Results filed as inconclusive are left out. The source made the active and inactive calls. Unless noted, calls follow the shape of the dose curve; as a rule, active = well fitted curve in the direction sought with a large enough effect; inconclusive = small, poorly fitted or top-dose-only effect, or another doubt; inactive = no such curve, though single readings can be large; an effect the other way counts as inactive or inconclusive.

Cytochrome P450 3A4 (Homo sapiens), sequence (P08684 whole entry, looked up): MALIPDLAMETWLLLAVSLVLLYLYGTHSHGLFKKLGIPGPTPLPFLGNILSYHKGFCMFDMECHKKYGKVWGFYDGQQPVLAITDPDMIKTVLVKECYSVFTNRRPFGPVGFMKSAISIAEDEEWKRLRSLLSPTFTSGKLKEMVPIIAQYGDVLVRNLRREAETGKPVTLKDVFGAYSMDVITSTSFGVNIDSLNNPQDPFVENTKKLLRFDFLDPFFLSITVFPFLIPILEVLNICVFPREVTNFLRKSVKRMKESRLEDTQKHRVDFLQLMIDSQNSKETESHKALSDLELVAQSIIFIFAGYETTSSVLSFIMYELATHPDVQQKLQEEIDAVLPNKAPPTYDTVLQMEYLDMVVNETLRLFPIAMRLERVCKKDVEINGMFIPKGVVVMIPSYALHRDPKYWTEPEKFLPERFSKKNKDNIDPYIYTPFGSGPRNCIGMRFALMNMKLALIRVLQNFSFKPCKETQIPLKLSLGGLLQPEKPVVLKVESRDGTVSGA
Glucocorticoid receptor (Homo sapiens), sequence (P04150 whole entry, looked up): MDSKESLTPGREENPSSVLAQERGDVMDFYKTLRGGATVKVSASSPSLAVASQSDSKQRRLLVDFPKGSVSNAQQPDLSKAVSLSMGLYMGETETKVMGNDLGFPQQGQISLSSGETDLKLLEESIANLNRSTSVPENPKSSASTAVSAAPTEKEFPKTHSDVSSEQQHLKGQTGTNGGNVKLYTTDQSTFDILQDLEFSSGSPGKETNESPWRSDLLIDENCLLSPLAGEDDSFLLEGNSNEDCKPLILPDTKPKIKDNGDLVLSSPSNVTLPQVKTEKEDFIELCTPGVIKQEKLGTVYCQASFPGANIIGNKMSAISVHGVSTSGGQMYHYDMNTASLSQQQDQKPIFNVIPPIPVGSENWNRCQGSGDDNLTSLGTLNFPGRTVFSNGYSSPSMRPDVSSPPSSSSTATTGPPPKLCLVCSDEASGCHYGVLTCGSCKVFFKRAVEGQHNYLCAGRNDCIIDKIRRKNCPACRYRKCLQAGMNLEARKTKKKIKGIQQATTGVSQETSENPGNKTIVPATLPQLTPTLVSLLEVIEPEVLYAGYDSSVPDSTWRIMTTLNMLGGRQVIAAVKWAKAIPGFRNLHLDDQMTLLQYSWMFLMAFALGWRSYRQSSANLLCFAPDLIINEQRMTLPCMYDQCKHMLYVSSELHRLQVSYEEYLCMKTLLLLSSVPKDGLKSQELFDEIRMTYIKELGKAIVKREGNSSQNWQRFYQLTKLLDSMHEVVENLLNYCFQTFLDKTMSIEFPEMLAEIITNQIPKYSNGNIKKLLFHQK
Lysosomal acid glucosylceramidase (Homo sapiens), sequence (P04062 whole entry, looked up): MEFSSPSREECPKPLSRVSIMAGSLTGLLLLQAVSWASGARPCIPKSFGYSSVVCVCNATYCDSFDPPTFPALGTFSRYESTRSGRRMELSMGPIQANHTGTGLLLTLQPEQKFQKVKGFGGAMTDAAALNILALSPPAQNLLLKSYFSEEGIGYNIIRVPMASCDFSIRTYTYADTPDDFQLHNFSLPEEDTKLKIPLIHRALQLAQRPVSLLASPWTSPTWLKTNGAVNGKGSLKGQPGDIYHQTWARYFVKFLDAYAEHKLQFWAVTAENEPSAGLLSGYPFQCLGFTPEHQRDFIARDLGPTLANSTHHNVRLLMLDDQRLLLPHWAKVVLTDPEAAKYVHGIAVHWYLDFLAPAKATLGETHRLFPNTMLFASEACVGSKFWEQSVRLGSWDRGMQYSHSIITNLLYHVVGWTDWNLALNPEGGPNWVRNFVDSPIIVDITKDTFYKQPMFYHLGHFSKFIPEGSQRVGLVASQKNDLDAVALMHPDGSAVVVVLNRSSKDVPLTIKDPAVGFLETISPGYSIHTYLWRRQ
Cytochrome P450 2C9 (Homo sapiens), sequence (P11712 whole entry, looked up): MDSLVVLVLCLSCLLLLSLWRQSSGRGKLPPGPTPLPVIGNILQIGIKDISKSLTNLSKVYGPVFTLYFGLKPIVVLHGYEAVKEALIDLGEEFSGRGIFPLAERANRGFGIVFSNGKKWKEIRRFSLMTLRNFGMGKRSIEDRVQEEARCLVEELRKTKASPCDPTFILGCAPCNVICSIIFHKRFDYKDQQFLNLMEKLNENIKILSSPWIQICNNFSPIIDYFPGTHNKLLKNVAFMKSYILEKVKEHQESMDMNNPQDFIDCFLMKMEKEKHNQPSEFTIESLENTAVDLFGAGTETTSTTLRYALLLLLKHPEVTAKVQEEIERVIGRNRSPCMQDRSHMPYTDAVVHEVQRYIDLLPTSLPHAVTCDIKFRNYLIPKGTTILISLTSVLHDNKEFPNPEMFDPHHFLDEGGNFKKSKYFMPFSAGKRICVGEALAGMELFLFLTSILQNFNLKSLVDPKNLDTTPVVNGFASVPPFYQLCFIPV
Cytochrome P450 1A2 (Homo sapiens), sequence (P05177 whole entry, looked up): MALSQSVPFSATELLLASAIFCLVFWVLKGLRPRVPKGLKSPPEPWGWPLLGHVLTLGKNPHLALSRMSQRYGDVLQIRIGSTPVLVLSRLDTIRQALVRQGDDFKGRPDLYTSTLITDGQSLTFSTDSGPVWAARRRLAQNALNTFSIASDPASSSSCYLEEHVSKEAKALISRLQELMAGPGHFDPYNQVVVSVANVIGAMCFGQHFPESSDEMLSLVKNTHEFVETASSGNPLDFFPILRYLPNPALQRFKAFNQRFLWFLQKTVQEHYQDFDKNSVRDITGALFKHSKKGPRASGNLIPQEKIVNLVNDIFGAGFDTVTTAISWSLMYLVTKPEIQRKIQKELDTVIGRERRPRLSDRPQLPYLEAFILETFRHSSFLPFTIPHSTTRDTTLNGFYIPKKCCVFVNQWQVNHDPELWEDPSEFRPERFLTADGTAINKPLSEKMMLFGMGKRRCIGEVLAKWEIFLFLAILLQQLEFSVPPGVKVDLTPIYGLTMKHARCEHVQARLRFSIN
Cytochrome P450 2C19 (Homo sapiens), sequence (P33261 whole entry, looked up): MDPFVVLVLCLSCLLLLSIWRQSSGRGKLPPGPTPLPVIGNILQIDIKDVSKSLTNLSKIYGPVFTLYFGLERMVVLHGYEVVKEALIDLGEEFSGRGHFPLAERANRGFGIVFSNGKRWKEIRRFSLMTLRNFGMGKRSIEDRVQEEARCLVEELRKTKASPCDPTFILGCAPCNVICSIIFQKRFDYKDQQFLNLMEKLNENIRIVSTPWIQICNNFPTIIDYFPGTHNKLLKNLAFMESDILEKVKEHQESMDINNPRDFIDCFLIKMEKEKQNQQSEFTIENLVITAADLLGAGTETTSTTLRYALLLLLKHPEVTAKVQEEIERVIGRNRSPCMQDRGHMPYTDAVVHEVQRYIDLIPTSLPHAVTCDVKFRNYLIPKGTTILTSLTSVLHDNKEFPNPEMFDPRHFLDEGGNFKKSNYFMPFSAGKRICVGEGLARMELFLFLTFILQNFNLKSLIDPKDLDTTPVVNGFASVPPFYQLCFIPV
Ubiquitin carboxyl-terminal hydrolase 1 (Homo sapiens), sequence (O94782 whole entry, looked up): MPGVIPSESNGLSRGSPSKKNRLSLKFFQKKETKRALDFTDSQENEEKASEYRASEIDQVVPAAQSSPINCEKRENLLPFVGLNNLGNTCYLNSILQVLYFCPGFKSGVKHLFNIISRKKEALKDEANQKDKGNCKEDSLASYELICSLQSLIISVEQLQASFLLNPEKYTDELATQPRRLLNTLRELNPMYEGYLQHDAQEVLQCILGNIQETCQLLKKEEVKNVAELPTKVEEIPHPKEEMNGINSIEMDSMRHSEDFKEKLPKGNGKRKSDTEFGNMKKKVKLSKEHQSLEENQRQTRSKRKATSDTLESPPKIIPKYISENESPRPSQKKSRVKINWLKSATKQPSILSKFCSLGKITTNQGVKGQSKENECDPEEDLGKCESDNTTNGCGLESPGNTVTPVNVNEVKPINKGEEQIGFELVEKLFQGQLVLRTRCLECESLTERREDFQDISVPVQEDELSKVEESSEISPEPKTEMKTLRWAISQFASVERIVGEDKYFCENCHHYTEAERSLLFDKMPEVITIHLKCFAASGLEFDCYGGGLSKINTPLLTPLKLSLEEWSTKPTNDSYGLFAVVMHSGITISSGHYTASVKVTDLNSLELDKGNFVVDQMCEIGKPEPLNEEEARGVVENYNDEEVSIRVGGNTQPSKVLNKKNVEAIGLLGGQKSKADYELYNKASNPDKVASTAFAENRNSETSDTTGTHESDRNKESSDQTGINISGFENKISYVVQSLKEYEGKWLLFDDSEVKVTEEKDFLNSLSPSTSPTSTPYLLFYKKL
3',5'-cyclic-AMP phosphodiesterase 4B (Homo sapiens), sequence (Q07343 whole entry, looked up): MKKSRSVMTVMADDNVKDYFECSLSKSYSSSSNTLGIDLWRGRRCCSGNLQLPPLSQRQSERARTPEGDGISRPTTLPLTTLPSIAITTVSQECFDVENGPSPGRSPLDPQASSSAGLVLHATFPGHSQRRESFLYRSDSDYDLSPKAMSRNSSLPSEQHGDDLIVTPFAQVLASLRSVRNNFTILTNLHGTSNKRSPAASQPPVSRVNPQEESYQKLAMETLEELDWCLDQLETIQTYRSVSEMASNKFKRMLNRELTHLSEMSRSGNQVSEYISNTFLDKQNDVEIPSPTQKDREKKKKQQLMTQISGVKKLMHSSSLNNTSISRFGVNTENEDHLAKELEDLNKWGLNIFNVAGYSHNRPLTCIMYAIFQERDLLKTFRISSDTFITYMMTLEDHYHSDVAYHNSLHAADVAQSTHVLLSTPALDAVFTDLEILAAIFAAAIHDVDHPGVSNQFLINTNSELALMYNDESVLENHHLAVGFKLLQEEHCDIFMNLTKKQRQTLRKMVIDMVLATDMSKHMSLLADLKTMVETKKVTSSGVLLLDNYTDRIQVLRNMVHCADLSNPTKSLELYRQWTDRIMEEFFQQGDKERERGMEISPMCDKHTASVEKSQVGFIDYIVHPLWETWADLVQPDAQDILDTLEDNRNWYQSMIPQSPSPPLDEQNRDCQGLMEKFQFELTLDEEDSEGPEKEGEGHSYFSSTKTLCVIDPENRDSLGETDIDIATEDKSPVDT

On to `Cc1cc(O)c2c(c1O)C(=O)C(O)=C(O)C2=O`, for which the Potency result in [1] is “inactive”.
In the case of `C[C@H]1CC[C@@H]2N(C1)C[C@H]1[C@@H]3C[C@H]4[C@@H](C/C(=N\O)[C@H]5C[C@@H](O)CC[C@@]54C)[C@@H]3CC[C@H]1[C@]2(C)O`, the Potency result in assay [1] is “inactive”.
Same read-out and setting: the result for `C[C@H]1OC(=O)CC[C@@H]2[C@]1(C)CCC1[C@@]2(C)CC[C@@]2(C)C3CC(C)(C)CC[C@]3(CO)CC[C@]12C` (stereo not given in full) reads “inactive”.
For `O=C(O)c1c(C(=O)O)c2ccccc2[nH]c1=O`, the Potency result in assay [1] is “inactive”.
For `C=C1C[C@]23CC[C@H]4C(CO)(CO)C[C@@H](O)C[C@@]4(C)[C@@H]2CC[C@H]1C3`, in assay [1], the Potency result was “inactive”.
`N#CCCn1c(=O)c(CCc2ccccc2)nc2cnc(Oc3cccc(Cl)c3)nc21`: the Potency in assay [2] is > 11.4 µM (inactive); in assay [4] it was > 9.22 µM (inactive); in [5] it was > 46 µM (inactive); in assay [8], 3.16 µM (active); in assay [9], 0.794 µM (active); in assay [11], 6.31 µM (active). The activity change, negative = inhibition in assay [3] was -8.5% (inactive). For the same molecule, in [6], the molecule was called inactive. In addition, the Potency entry in assay [7] and in assay [10] was “inactive” in each case. The max response in [12] is 7.03% (inactive).
As for `CC1(O)/C=C\C=C(\CO)C2CC(C)(C)C2(O)CC1` (stereo not given), in [1], the Potency result was “inactive”.
Regarding `COc1ccc(-c2cnc(-c3cccnc3)o2)cc1`, in assay [1], the Potency result is “inactive”.
Still for that read-out and setting: the result for `CN1C(=O)N(C)C2=NNC=NC2(O)C1=O` (stereo not given) reads “inactive”; that for `Oc1cc2c(cc1O)[C@@H]1c3ccc(O)c(O)c3OC[C@]1(O)C2`, “inactive”.
Take `Cc1cccc(CNc2cc(-c3ccccc3CN(C)C)ncn2)c1`: the Potency in assay [2] is > 11.4 µM (inactive); in assay [14], 25.1 µM (active); in [4] it was > 46 µM (inactive); in [5], > 46 µM (inactive). The values for the activity change, negative = inhibition in assay [13] and in [18] (at 57.5 µM (top of the series)) were 9.15% (inactive) and 2.35% (inactive), respectively. Also, in assay [15], the activity, negative = inhibition was 11.7% (inactive). Besides, the molecule was called inactive in [6], in assay [16] and in assay [17]. The Potency entry in assay [10] and in assay [19] was “inactive” in each case. Moreover, the values for the max response in assay [18] (measured here: cell count channel max response), in assay [18] (measured here: lipid channel max response) and in assay [12] were 2.52%, 10% and -21.4% (inactive), respectively.
